The results in this text go back to ChEMBL document CHEMBL2218924, “A broad activity screen in support of a chemogenomic map for kinase signalling research and drug discovery” (Biochem J, 2013).

The target of experiment [1] is Tyrosine-protein kinase Lyn (Homo sapiens) (UniProt P07948). The settings on record: at 1 µM.
For experiment [2] the target is unchanged. Conditions: at 10 µM.
Experiment [3] deals with Mitogen-activated protein kinase 3 (Homo sapiens) (UniProt P27361). Conditions: at 1 µM.
Experiment [4] has the same target. Conditions: at 10 µM.
Experiment [5] deals with MAP kinase-activated protein kinase 2 (Homo sapiens) (UniProt P49137). Conditions: at 1 µM.
Experiment [6] shares this target. Conditions: at 10 µM.
Experiment [7] has as its target Serine/threonine-protein kinase MARK1 (Homo sapiens) (UniProt Q9P0L2). Conditions: at 1 µM.
Experiment [8] shares this target. Conditions: at 10 µM.
Experiment [9] addresses Dual specificity mitogen-activated protein kinase kinase 1 (Homo sapiens) (UniProt Q02750). The settings on record: at 1 µM.
For experiment [10] the target is unchanged. The settings on record: at 10 µM.
The target in experiment [11] is Maternal embryonic leucine zipper kinase (Homo sapiens) (UniProt Q14680). The settings on record: at 1 µM.
Experiment [12] shares this target. The settings on record: at 10 µM.
Experiment [13] has as its target Misshapen-like kinase 1 (Homo sapiens) (UniProt Q8N4C8). Conditions: at 1 µM.
The target is the same in experiment [14]. Conditions: at 10 µM.
For experiment [15], the target named is MAP kinase-activated protein kinase 3 (Homo sapiens) (UniProt Q16644). Conditions: at 10 µM.
Experiment [16] has as its target Mitogen-activated protein kinase 1 (Homo sapiens) (UniProt P28482). The settings on record: at 1 µM.
Experiment [17] shares this target. Conditions: at 10 µM.
For experiment [18], the target named is Tyrosine-protein kinase Lck (Homo sapiens) (UniProt P06239). Conditions: at 1 µM.
The target is the same in experiment [19]. The settings on record: at 10 µM.
Experiment [20] has the same target. The settings on record: at 10 µM. This is another data set of the same source.

Sequence of Serine/threonine-protein kinase MARK1 (Homo sapiens) (Q9P0L2 whole entry, looked up): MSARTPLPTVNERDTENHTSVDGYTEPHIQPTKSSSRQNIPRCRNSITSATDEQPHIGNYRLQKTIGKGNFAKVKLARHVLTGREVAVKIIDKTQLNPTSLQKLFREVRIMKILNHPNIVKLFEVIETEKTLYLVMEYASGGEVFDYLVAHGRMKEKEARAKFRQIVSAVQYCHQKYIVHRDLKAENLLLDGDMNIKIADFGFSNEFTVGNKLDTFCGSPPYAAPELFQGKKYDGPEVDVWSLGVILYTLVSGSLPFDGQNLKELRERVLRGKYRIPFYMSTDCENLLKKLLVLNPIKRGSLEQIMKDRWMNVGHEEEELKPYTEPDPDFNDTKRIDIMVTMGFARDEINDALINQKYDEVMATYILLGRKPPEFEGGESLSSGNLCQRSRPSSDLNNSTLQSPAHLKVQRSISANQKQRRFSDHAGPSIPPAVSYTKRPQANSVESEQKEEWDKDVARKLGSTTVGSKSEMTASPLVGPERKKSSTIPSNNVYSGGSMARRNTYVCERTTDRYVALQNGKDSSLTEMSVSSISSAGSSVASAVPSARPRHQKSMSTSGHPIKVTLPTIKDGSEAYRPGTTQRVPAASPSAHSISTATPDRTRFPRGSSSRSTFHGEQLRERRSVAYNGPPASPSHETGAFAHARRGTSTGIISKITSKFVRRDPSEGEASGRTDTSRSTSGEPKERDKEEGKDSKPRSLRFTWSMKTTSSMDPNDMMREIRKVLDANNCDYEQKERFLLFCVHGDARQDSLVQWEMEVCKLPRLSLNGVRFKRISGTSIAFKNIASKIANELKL
Sequence of Mitogen-activated protein kinase 1 (Homo sapiens) (P28482 whole entry): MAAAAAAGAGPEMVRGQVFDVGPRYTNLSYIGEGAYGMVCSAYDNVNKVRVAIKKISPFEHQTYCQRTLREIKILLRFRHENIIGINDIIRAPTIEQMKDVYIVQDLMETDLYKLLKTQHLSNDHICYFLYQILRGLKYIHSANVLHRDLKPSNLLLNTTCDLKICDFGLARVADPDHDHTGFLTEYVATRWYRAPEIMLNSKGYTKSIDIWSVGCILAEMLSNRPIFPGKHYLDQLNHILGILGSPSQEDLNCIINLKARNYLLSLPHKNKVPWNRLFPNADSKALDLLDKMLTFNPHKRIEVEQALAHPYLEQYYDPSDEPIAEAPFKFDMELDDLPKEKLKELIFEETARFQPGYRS
Sequence of Tyrosine-protein kinase Lyn (Homo sapiens) (P07948 2-512 limits assumed): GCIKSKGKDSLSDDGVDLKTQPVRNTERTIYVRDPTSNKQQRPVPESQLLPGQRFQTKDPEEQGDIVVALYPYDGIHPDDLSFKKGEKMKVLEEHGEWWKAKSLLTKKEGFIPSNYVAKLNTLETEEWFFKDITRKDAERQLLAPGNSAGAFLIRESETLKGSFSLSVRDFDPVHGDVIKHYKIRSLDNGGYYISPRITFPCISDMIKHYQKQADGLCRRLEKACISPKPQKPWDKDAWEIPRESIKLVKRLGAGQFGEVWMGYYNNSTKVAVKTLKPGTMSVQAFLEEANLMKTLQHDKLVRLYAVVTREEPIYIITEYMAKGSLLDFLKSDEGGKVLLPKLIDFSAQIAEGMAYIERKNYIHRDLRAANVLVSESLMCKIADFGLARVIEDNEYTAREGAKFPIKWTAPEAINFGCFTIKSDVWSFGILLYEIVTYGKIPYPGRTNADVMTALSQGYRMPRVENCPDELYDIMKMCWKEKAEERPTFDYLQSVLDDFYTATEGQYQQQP
Sequence of MAP kinase-activated protein kinase 2 (Homo sapiens) (P49137 whole entry, looked up): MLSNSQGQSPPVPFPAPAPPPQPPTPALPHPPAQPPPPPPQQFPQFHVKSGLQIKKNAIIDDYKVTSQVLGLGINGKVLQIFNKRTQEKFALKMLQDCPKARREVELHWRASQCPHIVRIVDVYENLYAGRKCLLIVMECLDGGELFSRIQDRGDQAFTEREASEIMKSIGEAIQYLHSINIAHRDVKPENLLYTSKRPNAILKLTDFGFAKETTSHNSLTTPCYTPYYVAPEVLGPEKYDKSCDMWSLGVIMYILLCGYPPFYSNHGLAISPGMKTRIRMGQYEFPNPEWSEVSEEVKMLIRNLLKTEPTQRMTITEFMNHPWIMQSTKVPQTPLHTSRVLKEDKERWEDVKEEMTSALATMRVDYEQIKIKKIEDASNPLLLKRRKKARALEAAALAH
Sequence of Misshapen-like kinase 1 (Homo sapiens) (Q8N4C8 whole entry, looked up): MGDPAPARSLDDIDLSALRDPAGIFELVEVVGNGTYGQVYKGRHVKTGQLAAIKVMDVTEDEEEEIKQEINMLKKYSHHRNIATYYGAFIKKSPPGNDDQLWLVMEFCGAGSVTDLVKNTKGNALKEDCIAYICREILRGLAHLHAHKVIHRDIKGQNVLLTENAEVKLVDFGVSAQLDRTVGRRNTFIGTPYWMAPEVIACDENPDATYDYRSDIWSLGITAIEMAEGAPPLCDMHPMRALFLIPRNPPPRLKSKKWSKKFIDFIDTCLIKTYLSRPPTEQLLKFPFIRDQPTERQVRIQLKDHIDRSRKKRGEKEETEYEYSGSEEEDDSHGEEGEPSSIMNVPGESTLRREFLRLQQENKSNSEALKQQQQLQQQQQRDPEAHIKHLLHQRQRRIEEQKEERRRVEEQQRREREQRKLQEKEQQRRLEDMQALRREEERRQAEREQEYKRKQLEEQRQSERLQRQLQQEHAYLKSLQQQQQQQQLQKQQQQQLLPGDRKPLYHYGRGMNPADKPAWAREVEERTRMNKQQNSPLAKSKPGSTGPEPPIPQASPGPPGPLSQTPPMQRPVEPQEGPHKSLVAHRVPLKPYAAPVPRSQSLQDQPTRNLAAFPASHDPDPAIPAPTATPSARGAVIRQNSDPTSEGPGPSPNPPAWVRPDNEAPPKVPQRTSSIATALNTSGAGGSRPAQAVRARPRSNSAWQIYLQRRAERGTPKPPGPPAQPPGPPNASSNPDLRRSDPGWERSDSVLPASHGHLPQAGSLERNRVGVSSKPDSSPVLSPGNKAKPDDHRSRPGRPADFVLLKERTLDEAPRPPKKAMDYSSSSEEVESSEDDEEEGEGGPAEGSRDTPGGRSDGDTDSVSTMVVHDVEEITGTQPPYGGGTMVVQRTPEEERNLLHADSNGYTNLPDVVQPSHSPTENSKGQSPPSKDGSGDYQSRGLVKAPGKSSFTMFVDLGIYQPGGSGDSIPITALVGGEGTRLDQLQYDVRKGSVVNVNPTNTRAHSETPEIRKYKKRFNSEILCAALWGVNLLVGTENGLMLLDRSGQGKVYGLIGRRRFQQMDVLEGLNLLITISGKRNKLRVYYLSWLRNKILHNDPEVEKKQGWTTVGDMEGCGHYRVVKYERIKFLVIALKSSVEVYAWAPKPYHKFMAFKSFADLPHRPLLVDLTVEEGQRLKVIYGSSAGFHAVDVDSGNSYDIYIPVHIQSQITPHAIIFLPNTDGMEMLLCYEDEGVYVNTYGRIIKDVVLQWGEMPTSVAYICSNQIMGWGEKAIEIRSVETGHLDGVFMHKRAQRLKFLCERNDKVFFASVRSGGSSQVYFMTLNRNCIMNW
Sequence of Maternal embryonic leucine zipper kinase (Homo sapiens) (Q14680 whole entry, looked up): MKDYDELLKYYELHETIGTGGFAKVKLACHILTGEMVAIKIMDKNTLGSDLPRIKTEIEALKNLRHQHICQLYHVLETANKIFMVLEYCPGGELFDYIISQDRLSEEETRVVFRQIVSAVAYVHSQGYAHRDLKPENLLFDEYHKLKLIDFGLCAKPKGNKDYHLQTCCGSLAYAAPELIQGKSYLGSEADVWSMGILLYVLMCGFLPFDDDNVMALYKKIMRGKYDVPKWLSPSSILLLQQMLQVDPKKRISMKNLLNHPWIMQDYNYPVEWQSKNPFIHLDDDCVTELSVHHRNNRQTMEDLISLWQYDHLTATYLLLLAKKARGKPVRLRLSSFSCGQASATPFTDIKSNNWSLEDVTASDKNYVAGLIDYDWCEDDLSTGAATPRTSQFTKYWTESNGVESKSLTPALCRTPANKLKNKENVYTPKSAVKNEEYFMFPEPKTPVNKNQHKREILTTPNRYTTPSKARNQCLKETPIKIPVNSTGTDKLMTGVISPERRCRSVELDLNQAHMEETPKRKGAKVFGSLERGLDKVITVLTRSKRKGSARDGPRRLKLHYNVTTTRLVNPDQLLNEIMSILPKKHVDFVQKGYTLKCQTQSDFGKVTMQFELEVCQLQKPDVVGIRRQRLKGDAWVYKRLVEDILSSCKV
Sequence of Tyrosine-protein kinase Lck (Homo sapiens) (P06239 2-509 limits assumed): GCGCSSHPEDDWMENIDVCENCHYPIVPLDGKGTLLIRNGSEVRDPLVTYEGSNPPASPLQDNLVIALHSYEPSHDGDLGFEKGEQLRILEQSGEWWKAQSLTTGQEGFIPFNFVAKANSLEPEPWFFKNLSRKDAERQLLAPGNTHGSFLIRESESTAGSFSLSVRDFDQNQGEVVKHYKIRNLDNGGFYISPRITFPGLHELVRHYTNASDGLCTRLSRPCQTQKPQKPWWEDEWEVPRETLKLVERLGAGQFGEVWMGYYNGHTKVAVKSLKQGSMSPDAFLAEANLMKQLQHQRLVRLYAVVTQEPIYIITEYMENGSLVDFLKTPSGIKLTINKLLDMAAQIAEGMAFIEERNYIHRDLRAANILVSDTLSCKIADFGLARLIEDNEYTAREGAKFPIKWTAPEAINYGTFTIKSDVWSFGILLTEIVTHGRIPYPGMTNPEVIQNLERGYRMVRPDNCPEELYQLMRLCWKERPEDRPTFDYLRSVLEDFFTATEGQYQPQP
Sequence of MAP kinase-activated protein kinase 3 (Homo sapiens) (Q16644 whole entry, looked up): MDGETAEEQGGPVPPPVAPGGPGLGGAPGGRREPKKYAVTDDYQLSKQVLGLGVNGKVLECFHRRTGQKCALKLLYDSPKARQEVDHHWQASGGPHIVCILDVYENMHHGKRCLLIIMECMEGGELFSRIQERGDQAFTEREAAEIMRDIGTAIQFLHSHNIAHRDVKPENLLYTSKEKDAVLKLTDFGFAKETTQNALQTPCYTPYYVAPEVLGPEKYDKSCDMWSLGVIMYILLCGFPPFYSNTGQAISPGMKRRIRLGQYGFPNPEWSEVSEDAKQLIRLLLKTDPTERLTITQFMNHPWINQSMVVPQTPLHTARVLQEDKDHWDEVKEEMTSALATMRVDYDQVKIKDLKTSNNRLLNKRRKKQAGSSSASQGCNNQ

Consider `CC(C)(C)c1nc2c3ccc(F)cc3c3c(=O)[nH]ccc3c2[nH]1`, for which the residual activity in [1] was determined as 65%; in [2], 20%; in experiment [3], 47%; in [4] it was 64%; in experiment [5], 79%; in experiment [6], 62%. For the same molecule, the residual activity came to 29% in experiment [7]; 14% in experiment [8]; 66% in [9]; 20% in experiment [10]; 2% in experiment [11]; 2% in [12]. Moreover, the residual activity in experiment [13] was 81%; in experiment [14], 78%.

With `CCN1/C(=C/C(C)=O)Sc2ccc(OC)cc21`, the residual activity in experiment [1] was 49%; in [2], 37%; in [7] it was 67%; in experiment [8] it was 65%.

Consider `O=S(=O)(NCCNC/C=C/c1ccc(Br)cc1)c1cccc2cnccc12`, for which the residual activity in experiment [2] came out at 49%; in [4] it was 70%; in experiment [7], 76%; in [8], 37%; in [11], 45%; in experiment [12], 9%. In addition, the residual activity in experiment [14] was 75%.

Consider `O=C1NC(=O)C(c2cn(CCCO)c3ncccc23)=C1c1cnccn1`, for which the residual activity in experiment [1] was found to be 78%; in experiment [2], 70%; in [5], 93%; in experiment [6] it was 93%; in experiment [15] it was 100%; in [7] it was 81%. Moreover, the results for the residual activity in experiment [8], in experiment [11] and in experiment [12] were 79%, 78% and 68%, respectively.

As for `CCOC(=O)c1c(C)[nH]c(/C=C2\C(=O)Nc3ccccc32)c1C`, the residual activity turned out to be 50% in experiment [1]; 26% in [2]; 81% in experiment [3]; 91% in experiment [4]; 100% in experiment [16]; 96% in experiment [17]. Besides, the residual activity worked out at 95% in [15]; 89% in experiment [7]; 87% in experiment [8]; 77% in experiment [11]; 97% in experiment [12]; 86% in experiment [13]. In addition, in experiment [14], the residual activity was 75%.

Regarding `NC(=O)c1ccc(-c2nc(-c3ccc4c(c3)OCCO4)c(-c3ccccn3)[nH]2)cc1`, the residual activity in experiment [1] came out at 83%; in experiment [3], 96%; in experiment [7] it was 96%; in experiment [8], 89%; in [11], 73%; in experiment [12] it was 70%.

As for `NC(=O)c1cccc(-c2cc(Nc3ccc(OC(F)(F)F)cc3)ncn2)c1`, the residual activity in experiment [18] is 92%; in experiment [19], 91%; in experiment [1], 97%; in [2] it was 82%; in experiment [11], 74%; in experiment [12], 75%.

As for `Cn1sc(=O)n(Cc2ccccc2)c1=O`, the residual activity is 82% in experiment [1]; 92% in experiment [2]; 83% in experiment [3]; 92% in [4]; 95% in experiment [16]; 92% in experiment [17]. Further, the residual activity was found to be 72% in [5]; 93% in experiment [6]; 76% in [7]; 70% in experiment [8]; 96% in experiment [9]; 88% in experiment [11]. Also, the residual activity in experiment [12] worked out at 65%; in [13], 96%; in experiment [14], 91%.

In the case of `Nc1n[nH]c2nc3ccccc3nc12`, the residual activity in [1] amounted to 75%; in experiment [2], 67%; in experiment [16], 123%; in experiment [15], 94%; in [7], 75%; in experiment [8], 74%. In addition, the residual activity came out at 87% in experiment [9], 85% in experiment [10], 97% in [11] and 70% in experiment [12].

For the molecule `CN(C)S(=O)(=O)c1ccc2c(c1)/C(=C/c1cc3c([nH]1)CCCC3)C(=O)N2`, the residual activity in experiment [1] came to 3%; in [2], 0%; in experiment [4], 88%; in experiment [5], 81%; in experiment [6], 92%; in experiment [15], 92%. For the same molecule, the residual activity was 24% in experiment [7]; 17% in experiment [8]; 83% in [10]; 95% in [12]; 124% in experiment [13]; 97% in experiment [14].

`COc1ccc(COc2ccc(Cc3cnc(N)nc3N)cc2OC)cc1`: the residual activity in experiment [20] worked out at 77%; in experiment [3], 100%; in experiment [4], 76%; in experiment [8], 71%.

In the case of `N#Cc1c(NC(=O)c2cccc3ccccc23)sc2c1CCCC2`, the residual activity in experiment [1] stood at 90%; in experiment [2], 62%; in experiment [17] it was 92%; in [15], 88%; in experiment [7], 100%; in experiment [8], 92%. Moreover, the residual activity in [11] was 87%; in [12] it was 91%; in experiment [13], 95%; in [14], 93%.

Consider `CC(C)[C@H](CO)Nc1nc(Nc2cc(N)cc(Cl)c2)c2ncn(C(C)C)c2n1`, for which the residual activity was 9% in experiment [1]; -1% in experiment [2]; 91% in experiment [3]; 82% in [4]; 66% in [17]; 89% in [5]. Moreover, the residual activity in experiment [6] amounted to 117%; in experiment [7], 92%; in experiment [8], 38%; in experiment [14], 73%.

For `N#C/C(=C1/Nc2ccccc2S1)c1ccnc(NCCc2cccnc2)n1`, the residual activity worked out at 15% in experiment [2]; 68% in experiment [15]; 74% in experiment [11]; 50% in experiment [12]; 96% in [13]; 72% in experiment [14].

Take `COc1cc2c(cc1OC)-c1n[nH]c(Nc3cccc(F)c3)c1C2`: the residual activity turned out to be 6% in experiment [1]; 6% in [2]; 76% in [4]; 103% in experiment [16]; 103% in experiment [17]; 75% in experiment [5]. For the same molecule, the residual activity in [15] worked out at 99%; in experiment [7], 73%; in experiment [8], 48%; in experiment [9], 108%; in experiment [11], 47%; in experiment [12] it was 11%. For the same molecule, the residual activity in experiment [13] came to 74%; in experiment [14], 42%.

`Nc1ncnc2c1cnn2-c1ccccc1`: the residual activity in [1] is 95%; in experiment [2], 82%; in experiment [3] it was 82%; in experiment [4] it was 80%; in [17], 95%; in [5], 92%. For the same molecule, the residual activity in experiment [15] came out at 92%; in [7], 89%; in experiment [8] it was 88%; in [10], 79%; in [11], 95%; in experiment [12], 73%. Further, the residual activity in experiment [14] came out at 99%.

In the case of `N#C/C(=C\c1ccc(O)c(O)c1)C(=O)NCc1ccccc1`, the residual activity in experiment [2] came out at 70%; in experiment [3], 77%; in [4] it was 65%; in experiment [5], 85%; in experiment [6], 77%; in [7], 85%. Besides, the residual activity was determined as 88% in experiment [8], 80% in experiment [11], 72% in [12] and 84% in experiment [14].

Take `O=C1Cc2c([nH]c3ccc([N+](=O)[O-])cc23)-c2ccccc2N1`: the residual activity in experiment [18] came out at 76%; in experiment [19], 45%; in [1], 6%; in experiment [2], 5%; in [16], 109%; in experiment [5] it was 69%. Moreover, the residual activity was determined as 50% in experiment [6]; 53% in experiment [15]; 34% in experiment [7]; 28% in experiment [8]; 103% in experiment [9]; 129% in experiment [10]. For the same molecule, the residual activity in experiment [11] was found to be 81%; in experiment [12], 64%; in experiment [13] it was 60%; in [14] it was 36%.

Regarding `Cn1c2ccccc2c2c3c(c4c5ccccc5n(CCC#N)c4c21)CNC3=O`, the residual activity in [1] amounted to 21%; in experiment [2] it was 9%; in experiment [3], 52%; in experiment [16], 48%; in experiment [17], 44%; in experiment [15] it was 77%. The residual activity in experiment [7] came to 4%; in [8], 5%; in experiment [9], 36%; in [10], 34%; in experiment [11], 9%; in [12], 4%. The residual activity in experiment [13] was 21%; in [14], 16%.
